Data published in PubChem BioAssay (NCI).
About 79,000 compounds went through this panel and 15% of them were active in at least one assay; those are over-represented in the sample as a whole. Active and inactive are the calls of the source. No stated cut-off is given here; in the data, active means growth inhibition above about 70%; inactive means the rest.

What was measured:
[1] = NCI Yeast Anticancer Drug Screen. Data for the rad50 strain (AID 155);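 further: 0% = growth of vehicle-only cultures of the same strain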; conditions: S. cerevisiae rad50 strain growth inhibition, hits give high values
In short: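 A DNA repair-deficient yeast mutant serves as the test organism; compound-induced growth inhibition is calculated against vehicle-treated cells.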

[2] = NCI Yeast Anticancer Drug Screen. Data for the mec2-1 strain (AID 157); conditions: S. cerevisiae mec2-1 strain, hits give high values
In short: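 Each compound was tested on mec2-1 yeast, a strain altered in DNA damage repair or cell cycle control. Growth inhibition is reported relative to vehicle.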

[3] = NCI Yeast Anticancer Drug Screen. Data for the sgs1 mgt1 strain (AID 161);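 further: 0% = growth of cultures given vehicle only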; conditions: S. cerevisiae sgs1 mgt1 strain, hits give high values
In short: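 Genetically altered yeast, compound exposure, growth inhibition relative to vehicle.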

[4] = NCI Yeast Anticancer Drug Screen. Data for the cln2 rad14 strain (AID 165);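 further: 0% = growth equal to vehicle treated cultures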; conditions: S. cerevisiae cln2 rad14 strain, hits give high values
In short: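 Test compounds were added to cln2 rad14 yeast cultures; inhibition of growth was then determined by comparison with vehicle treatment.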

[5] = NCI Yeast Anticancer Drug Screen. Data for the bub3 strain (AID 167); conditions: S. cerevisiae bub3 mutant strain, hits give high values
In short: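 Inhibition values come from growth of compound-treated mutant yeast normalised to vehicle-treated controls.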

[6] = NCI Yeast Anticancer Drug Screen. Data for the mlh1 rad18 strain (AID 175); conditions: S. cerevisiae mlh1 rad18 strain growth inhibition, hits give high values
In short: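 Inhibition values reflect reduced growth of mutant yeast versus vehicle-treated controls following compound exposure; the mutations affect DNA damage repair.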

[7] = at 5.0 µM (retest, dose inferred, filed as 0.5)
[8] = at 50.0 µM (retest, dose inferred, filed as 5.0)

Measured: growth inhibition

O=C(Cc1ccccc1)c1ccc(O)c(F)c1
active: [1]; [8] 79% | [1]; at 50.0 µM 87.3% | [2]; [8] 85% | [2]; at 50.0 µM 77.5% | [3]; [8] 72% | [3]; at 50.0 µM 80.2% | [4]; at 50.0 µM 72.4% | [5]; [8] 88% | [5]; at 50.0 µM 82.5% | [6]; [8] 84% | [6]; at 50.0 µM 83.7%
inactive: [1]; [7] 4% | [2]; [7] 6% | [3]; [7] 6% | [4]; [7] 4% | [4]; [8] 68% | [5]; [7] 7% | [6]; [7] 7%

O=C(N/N=C/c1ccccc1)c1ccc([N+](=O)[O-])cc1
inactive: [1]; [7] 16% | [1]; [8] 15% | [1]; at 50.0 µM 8.6% | [2]; [7] -3% | [2]; [8] 6% | [2]; at 50.0 µM 7.3% | [3]; [7] 22% | [3]; [8] 12% | [3]; at 50.0 µM 1.15% | [4]; [7] 12% | [4]; [8] 19% | [4]; at 50.0 µM -1.35% | [5]; [7] 17% | [5]; [8] 24% | [5]; at 50.0 µM 14.9% | [6]; [7] 15% | [6]; [8] 18% | [6]; at 50.0 µM 1.05%

COc1ccc(C2COc3cc(O)c(O)cc3C2)cc1 (configuration not stated)
active: [1]; [7] 95% | [1]; [8] 99% | [1]; at 50.0 µM 99.6% | [2]; [7] 95% | [2]; [8] 99% | [2]; at 50.0 µM 99.6% | [3]; [7] 93% | [3]; [8] 99% | [3]; at 50.0 µM 99.8% | [4]; [8] 99% | [4]; at 50.0 µM 99.6% | [5]; [7] 98% | [5]; [8] 99% | [5]; at 50.0 µM 99.6% | [6]; [7] 99% | [6]; [8] 99% | [6]; at 50.0 µM 98.2%
inactive: [4]; [7] 46%

C/C(=N\NC(=S)N1CCN(c2ccccn2)CC1)c1ncccn1
active: [4]; at 50.0 µM 83.2% | [5]; at 50.0 µM 93.6% | [6]; at 50.0 µM 86%
inactive: [1]; [7] 2% | [1]; [8] -6% | [1]; at 50.0 µM 32.5% | [2]; [7] -20% | [2]; [8] -10% | [2]; at 50.0 µM 49.9% | [3]; [7] -7% | [3]; [8] -13% | [3]; at 50.0 µM 45.9% | [4]; [7] -2% | [4]; [8] 7% | [5]; [7] -10% | [5]; [8] -9% | [6]; [7] -3% | [6]; [8] 10%

Cn1cc(/C=C/[N+](=O)[O-])c2ccc(OCc3ccccc3)cc21
inactive: [1]; [7] 2% | [1]; [8] -6% | [1]; at 50.0 µM 4.75% | [2]; [7] -3% | [2]; [8] -7% | [2]; at 50.0 µM 37% | [3]; [7] 4% | [3]; [8] 4% | [3]; at 50.0 µM 10.2% | [4]; [7] 10% | [4]; [8] 54% | [4]; at 50.0 µM 17.5% | [5]; [7] 14% | [5]; [8] 34% | [6]; [7] 3% | [6]; [8] 11% | [6]; at 50.0 µM 16.9%
active: [5]; at 50.0 µM 76.3%

CN=C(N)N/N=C(\C)c1ccc2c(c1)Cc1cc(/C(C)=N/NC(N)=NC)ccc1-2
inactive: [1]; [7] 63% | [2]; [7] 53% | [3]; [7] 45% | [4]; [7] 50% | [5]; [7] 54% | [6]; [7] 59%
active: [1]; [8] 94% | [1]; at 50.0 µM 87% | [2]; [8] 96% | [2]; at 50.0 µM 75.9% | [3]; [8] 98% | [3]; at 50.0 µM 83.2% | [4]; [8] 95% | [4]; at 50.0 µM 85.3% | [5]; [8] 96% | [5]; at 50.0 µM 86.1% | [6]; [8] 96% | [6]; at 50.0 µM 86.4%

C/C(=C/c1ccccc1)C(=O)C1C(c2ccccc2)CC(O)C(C)C1c1ccccc1 (configuration not stated)
active: [1]; [8] 86% | [1]; at 50.0 µM 82.2% | [2]; [8] 81% | [2]; at 50.0 µM 91.2% | [3]; [8] 86% | [3]; at 50.0 µM 82.3% | [4]; [8] 89% | [4]; at 50.0 µM 88.4% | [5]; [8] 82% | [5]; at 50.0 µM 77.8% | [6]; [8] 90% | [6]; at 50.0 µM 86.5%
inactive: [1]; [7] 11% | [2]; [7] 1% | [3]; [7] 10% | [4]; [7] -4% | [5]; [7] -5% | [6]; [7] 16%

Cc1cccc(C)c1N1C(=O)C2Nc3ccccc3SC2C1=O (configuration not stated)
active: [1]; [8] 93% | [1]; at 50.0 µM 98.5% | [2]; [8] 94% | [2]; at 50.0 µM 98.7% | [3]; [8] 96% | [3]; at 50.0 µM 98.4% | [4]; [8] 90% | [4]; at 50.0 µM 95.8% | [5]; [8] 94% | [5]; at 50.0 µM 98.3% | [6]; [8] 95% | [6]; at 50.0 µM 98.5%
inactive: [1]; [7] 7% | [2]; [7] -1% | [3]; [7] 3% | [4]; [7] 2% | [5]; [7] 1% | [6]; [7] 11%

NC(N)=N/N=C/c1ccc([N+](=O)[O-])o1
active: [3]; at 50.0 µM 70.2%
inactive: [1]; [7] 11% | [1]; [8] 22% | [1]; at 50.0 µM 66% | [2]; [7] 4% | [2]; [8] 13% | [2]; at 50.0 µM 49% | [3]; [7] 3% | [3]; [8] 16% | [4]; [7] 3% | [4]; [8] 7% | [4]; at 50.0 µM 25.2% | [5]; [7] 6% | [5]; [8] 39% | [5]; at 50.0 µM 28.7% | [6]; [7] 10% | [6]; [8] 23% | [6]; at 50.0 µM 61.4%
